Structures are written as SMILES. Screen size: about 48,000 compounds; about 13,000 (27%) showed an effect of 50% or more. Some of the results follow.

The subject of this test is Wolbachia pipientis. Briefly: Anti-Wolbachia Cell-Based Screen. The test is classed as functional. The arrangement: scale not given: in the data most compounds retested in dose-response had high values. The following applies: 5 µM.
For the molecule `Nc1nccc(NCc2cc3n(n2)CCCN(C2CCCCC2)C3)n1`, the “Percent Effect” value is reported as 13.65%.
Under `CN1C(=O)CC2(CCN(S(=O)(=O)c3cccs3)CC2)c2ccccc21` stands 10.11%.
Under `COCCN1CCC2(CCCN(C(=O)c3cnoc3C)C2)C1=O` (stereo unspecified) stands 5.935%; under `COc1ccc(CC(=O)N2CCC(c3nncn3C)CC2)cc1F`, -9.824%; under `CCn1cnnc1C1CCN(C(=O)c2cc(C)n(CC)c2C)CC1`, 80.75%.
Under `Cc1cnccc1-c1cnn(CCNC(=O)c2ccccn2)c1C1CC1.Cl` stands 221.9%; under `CC[C@@]1(O)CCN(C(=O)CCNC(=O)c2ccc(F)cc2)C[C@H]1O`, -29.52%.
Regarding `CC(C)c1n[nH]c(C(=O)Nc2ccccn2)c1Br`, the “Percent Effect” value came out at 113.3%.
Consider `CC(=O)N1CCc2[nH]nc(C(=O)N3CCOCC3)c2C1`, for which the “Percent Effect” value was -13.35%.
As for `FC(F)(F)C1CCCn2c(CNCc3cccs3)nnc21` (stereo unspecified), the “Percent Effect” value is recorded as -7.2%.
The figure for `COCCCS(=O)(=O)N1CCN(C(=O)CO)CC1` is -3.721%; for `COc1ccc(-c2cc(CN)ccc2F)c(OC)c1OC` it is 2.502%; for `Cc1noc(C)c1CN(C)c1nccc(C(F)(F)F)n1` it is -2.519%.
The figure for `Cc1cc(C(=O)N2C[C@H](c3ccccc3)[C@@H](N)C2)c2ccc(F)cc2n1` is 109.4%.
Under `CCOCCC(=O)Nc1cc(C(N)=O)ccc1N1CCCC(C)C1` (stereo unspecified) stands -3.919%.
Take `Cc1ccc(CNC2(Cc3cc(-c4cccc(O)c4)on3)COC2)o1`: the “Percent Effect” value is given as -8.459%.
On to `CN1CCCn2c(nc(CNC(=O)c3ccsc3)cc2=O)C1.O=C(O)C(F)(F)F`, for which the “Percent Effect” value turned out to be -36.6%.
The figure for `Cc1nc(C2CCCN(C(=O)c3ccc(S(C)(=O)=O)cc3)C2)no1` (stereo unspecified) is 120.9%.
The figure for `COc1ccccc1C1CCN(C(=O)c2ncccc2OC(C)C)C1` (stereo unspecified) is 1.547%; for `COc1cccc(CNC(=O)c2nc3c(o2)CN(S(C)(=O)=O)C3)c1` it is -11.41%; for `CN(Cc1csc(-c2cccs2)n1)C(=O)CN1CCOC1=O` it is 19.54%.
The figure for `Cc1cccc(OC2CCN(C(=O)Cn3ccc4ccccc43)CC2)n1` is 1.872%.
As to `Cc1noc(CCNC(=O)c2ccc(Br)c(S(=O)(=O)N(C)C)c2)n1`, the “Percent Effect” value is 13.21%.
Take `CC(C)NC(=O)N[C@H]1C[C@@H](c2nc(-c3ccc(F)cc3)no2)N(C)C1`: the “Percent Effect” value turned out to be -4.692%.
Under `O=C(NCCC(=O)N1CCCc2ccccc21)c1ccc(F)cc1F` stands 138.5%.
The figure for `Cc1cc(C)n(CC(C)NC(=O)c2cc(C(C)C)on2)n1` (stereo unspecified) is -21.21%; for `COCCNC(=O)Cn1cc2c(n1)c(C)nn2C` it is 124.1%; for `CCS(=O)(=O)N1CCC2(CC1)CC1(CCN(CCOC)CC1)C(=O)N2C.O=C(O)C(F)(F)F` it is -5.19%.
Regarding `CCNc1cc2c(nn1)CCN(C(=O)Cc1noc3ccccc13)C2`, the “Percent Effect” value is 2.376%.
The figure for `CC(C)S(=O)(=O)NCc1cccnc1Oc1ccc(F)cc1F` is -8.317%.
Under `CCc1cc(C(F)(F)F)c2c(C)nn(CC(=O)O)c2n1` stands -1.783%; under `Cc1ccsc1-c1nc(CN(C)Cc2noc(C(C)C)n2)c(C)o1`, 10.67%.
The figure for `NC(=O)Cn1ccnc1C1CCCN(CCSc2ccccc2)C1` (stereo unspecified) is 0.1316%; for `CCN1CCN(CCCNC(=O)c2cc3ccc(C)cc3nc2C)CC1` it is 26.08%; for `NC[C@H]1CC[C@H](C(NC(=O)C2CC2)c2ccccn2)CC1` (stereo partly specified) it is 117.5%.
As for `CCc1nnc2n1CCN(C(=O)c1ccc3[nH]cnc3c1)C2`, the “Percent Effect” value was found to be -15.67%.
Under `CCOCCCNCc1cc2c(C)cc(C)cc2n2c(=O)n(C)nc12` stands 119.1%.
Under `O=C(c1cccc2[nH]ncc12)N1CCCC1c1noc(C2CC2)n1` (stereo unspecified) stands -9.191%; under `CN(C)[C@H]1C[C@@H](Cc2cc(-c3ccc(F)cc3)on2)C1(C)C`, -8.527%; under `COCc1cnc2n1CCN(C(=O)c1cnc3ccccc3c1)C2C` (stereo unspecified), -17.18%.
For the molecule `N#Cc1ccc(C(=O)N2CCOC[C@H](Oc3cnccn3)C2)cc1`, the “Percent Effect” value is given as -4.484%.
Under `CC(Cc1ccco1)NS(=O)(=O)N1CCCCCC1` (stereo unspecified) stands -8.82%; under `Brc1ccc(C2(CNCc3cc[nH]c3)CCOCC2)cc1`, 10.2%.
Take `Cc1cnn(CC2CCCN2C(=O)Cc2n[nH]c3ccccc23)c1` (stereo unspecified): the “Percent Effect” value is given as 2.79%.
The figure for `Cc1nc(C)c(C(=O)NCCNC(=O)Cc2cccc(F)c2)s1` is -2.44%; for `Cc1nc(C(F)(F)F)nc(N2CCC3(CC2)CC(C(=O)O)N(C)C3)c1C` (stereo unspecified) it is -7.708%.
Under `COc1cccc2c1OCC(C(=O)N1CCN(S(=O)(=O)N(C)C)CC1)C2` (stereo unspecified) stands -34.53%; under `Cn1ccnc1CN1CCCN(C(=O)c2ccc(O)nc2)CC1`, 99.8%; under `CC(C)C[C@H](NC(=O)Cc1csc(-c2cccc(Cl)c2)n1)C(=O)O`, 111.7%.
Under `Cc1cccc(NC(=O)c2[nH]nc(C(C)C)c2Br)n1` stands 122.8%; under `Cc1ncc(CNc2cnccc2CO)s1`, 7.83%.
Turning to `O=C(NCCN1CCCC(CO)C1)c1ccc2scnc2c1` (stereo unspecified), the “Percent Effect” value is given as -0.5362%.
Turning to `O=C(O)C(F)(F)F.O=C(c1ccccn1)N1CCOC2(COCCN(Cc3cc[nH]n3)C2)C1` (stereo unspecified), the “Percent Effect” value is on record as -2.383%.
The figure for `Cc1cnn(C2CCCN(C(=O)Cn3ccc(=O)n(C)c3=O)C2)c1` (stereo unspecified) is -20.71%.
Under `Cc1ccccc1C(CNc1ncnc2c1CCNCC2)N(C)C` (stereo unspecified) stands 105.5%.
Under `Cc1nc(N2CCC3(CCCN(CCO)C3=O)C2)c2sccc2n1` (stereo unspecified) stands -11.1%; under `CCOCCn1nc(C)cc1C(=O)N1CC[C@@](O)(COC)C(C)(C)C1`, 0.9121%; under `CC(C)C1CN(Cc2nccn2C(C)C)CCC(=O)N1CC1CC1` (stereo unspecified), -13.37%.
Consider `CCOc1ccc(CNCc2cccnc2N(C)C)cc1`, for which the “Percent Effect” value was determined as 80.05%.
The figure for `Cc1nc(CN2CCN(C(=O)c3ccn(C)c(=O)c3)CC2)cs1` is 11.68%; for `O=C(c1cncc(N2CC[C@@]3(O)CCNC[C@H]3C2)n1)N1CCCC1` it is -7.566%; for `Nc1nc2c(c(NC(=O)Nc3ccccc3)n1)CCCC2` it is -9.493%.
The figure for `Cn1cnnc1CN1CCC2(CCCN(C3CCCC3)C2=O)C1` (stereo unspecified) is 103.4%; for `CN1CCN(Cc2ccccc2CNC(=O)c2ccc(Cl)cc2F)CC1` it is -10.17%.
Under `O=S(=O)(N1CCOCC1)N1CCCCC1CCc1ccc(O)cc1` (stereo unspecified) stands 2.652%.
As to `Cn1cnc2c(N3CCCC3)nc(C3CCN(CC4CC4)CC3)cc21.O=C(O)C(F)(F)F.O=C(O)C(F)(F)F`, the “Percent Effect” value is -3.967%.
Under `O=C(CNCCn1cccn1)NCC1(c2ccccc2)CCOCC1` stands 92.49%; under `O[C@]12CC[C@H](CC1)N(Cc1ccc(F)cc1)C2CN1CCOCC1` (stereo partly specified), 104%; under `O=C(CN1C(=O)CCC1=O)N1CCOC2(CCOCC2)C1`, 13.71%.
Under `CN(Cc1cc(Br)c2c(c1)OCO2)Cc1cscn1` stands 2.814%.
Under `COCCN1CCc2cc(C(=O)O)c(NCC3CC3)nc2CC1.O=C(O)C(F)(F)F.O=C(O)C(F)(F)F` stands 96.69%.

Values taken from ChEMBL document CHEMBL3988442, “University of Dundee, Small-Polar-MMV Screening Library” (2021).
